Inconclusive results are not listed. Calls of active or inactive are those of the source. Rule for the calls: active = hit-call score of the fitted dose curve at least 0.9, where 1 is the maximum; inconclusive = response in the unintended direction; inactive = score below 0.9.
Assay: ACEA_ER_AUC_viability: ACEA Biosciences xCELLigence Real-Time Cell Analysis on Estrogen Receptor Agonism for Viability (AID 2283782);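 note: hit means loss of impedance signal meaning reduced cell growth or viability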
In short: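 Viability endpoint: reduced impedance area under the curve relative to DMSO, recorded by real-time electrode sensing over ~80 h of continuous exposure. Duplicate plates of T47D in hormone-depleted medium; eight concentrations, 1:4 dilutions, 100 uM maximum.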

SMILES | AC50 | outcome
CC1=C(C(=O)Nc2ccccc2)S(=O)(=O)CCO1 | 28.6 µM (active) | –
Oc1ccccc1Br | – | inactive
C/C(=N\NC(=O)Nc1cc(F)cc(F)c1)c1ncccc1C(=O)O | – | inactive
CCOP(=S)(OCC)SCS(=O)(=O)CC | – | inactive
CCOP(=S)(OCC)SCSc1ccc(Cl)cc1 | 27.9 µM (active) | –
COP(N)(=S)OC | 32.4 µM (active) | –
COP(=O)(CCC(=O)NCO)OC | 56.8 µM (active) | –
COC(=O)C(F)(F)C(F)(F)OC(F)(C(F)(F)F)C(F)(F)OC(F)=C(F)F (stereo not drawn) | – | inactive

— PubChem BioAssay (EPA / NIEHS)
